Data published in PubChem BioAssay (Tox21).
Where “and” joins values, the source holds several entries; their conditions need not be identical. Equal values may be shown once. Records with an inconclusive call do not appear. Some compounds were tested as several samples or in several runs, with calls that do not always agree. Calls of active or inactive are those of the source. Unless noted, calls come from the whole dose curve; as a rule, active = well fitted curve in the direction sought with a large enough effect in the repeat runs; inconclusive = weak or mixed curves; inactive = no such curve, though single readings can be large; an effect the other way counts as inactive or inconclusive.

How the values were obtained:
[1] = qHTS assay to identify small molecule antagonists of the glucocorticoid receptor (GR) signaling pathway - cell viability counter screen (AID 720693); note: nearly all actives have a fitted effect of over 55% in size; note: potency is the fitted concentration of half-maximal effect
[2] = qHTS assay for identifying genotoxic compounds that show differential cytotoxicity against isogenic chicken DT40 cell lines with known DNA damage response pathways - wild type cell line (AID 743012); note: nearly all actives have a fitted effect of over 60% in size; note: potency is the fitted concentration of half-maximal effect
Summary of the method: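 First, wild type DT40 cells were plated at 300 per well and equilibrated about 0.5 h at 37 C/5% CO2. Next, compounds in DMSO were added and exposure lasted 40 h. Finally, CellTiter-Glo was added for 30 min at room temperature and luminescence recorded.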

[3] = qHTS assay for identifying genotoxic compounds that show differential cytotoxicity against isogenic chicken DT40 cell lines with known DNA damage response pathways - Rev3 mutant cell line (AID 743014); note: nearly all actives have a fitted effect of over 55% in size; note: potency is the fitted concentration of half-maximal effect
[4] = qHTS assay for identifying genotoxic compounds that show differential cytotoxicity against isogenic chicken DT40 cell lines with known DNA damage response pathways - Rad54/Ku70 mutant cell line (AID 743015); note: nearly all actives have a fitted effect of over 60% in size; note: potency is the fitted concentration of half-maximal effect
[5] = qHTS assay to identify small molecule antagonists of the androgen receptor (AR) signaling pathway - cell viability counter screen (AID 743033; note: nearly all actives have a fitted effect of over 45% in size; note: potency is the fitted concentration of half-maximal effect)
[6] = qHTS assay to identify small molecule antagonists of the androgen receptor (AR) signaling pathway using the MDA cell line - cell viability counter screen (AID 743041; note: nearly all actives have a fitted effect of over 45% in size; note: potency is the fitted concentration of half-maximal effect)
Summary of the method: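 MDA-kb2 AR-luc cells (MMTV-luciferase, AR/GR responsive) treated with compounds plus R1881 agonist for 16 h at 37C. CellTiter-Fluor added at 15.5 h; fluorescence read after 30 min in the same wells.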

[7] = biological target: Androgen receptor (Homo sapiens) (UniProt P10275); assay: qHTS assay to identify small molecule antagonists of the androgen receptor (AR) signaling pathway (AID 743035; active = well fitted inhibition curve with a large enough effect in the signal ratio in the repeat runs, not every such curve was filed as active; the % refers to the signal ratio)
Sequence of Androgen receptor (Homo sapiens) (P10275 whole entry, looked up): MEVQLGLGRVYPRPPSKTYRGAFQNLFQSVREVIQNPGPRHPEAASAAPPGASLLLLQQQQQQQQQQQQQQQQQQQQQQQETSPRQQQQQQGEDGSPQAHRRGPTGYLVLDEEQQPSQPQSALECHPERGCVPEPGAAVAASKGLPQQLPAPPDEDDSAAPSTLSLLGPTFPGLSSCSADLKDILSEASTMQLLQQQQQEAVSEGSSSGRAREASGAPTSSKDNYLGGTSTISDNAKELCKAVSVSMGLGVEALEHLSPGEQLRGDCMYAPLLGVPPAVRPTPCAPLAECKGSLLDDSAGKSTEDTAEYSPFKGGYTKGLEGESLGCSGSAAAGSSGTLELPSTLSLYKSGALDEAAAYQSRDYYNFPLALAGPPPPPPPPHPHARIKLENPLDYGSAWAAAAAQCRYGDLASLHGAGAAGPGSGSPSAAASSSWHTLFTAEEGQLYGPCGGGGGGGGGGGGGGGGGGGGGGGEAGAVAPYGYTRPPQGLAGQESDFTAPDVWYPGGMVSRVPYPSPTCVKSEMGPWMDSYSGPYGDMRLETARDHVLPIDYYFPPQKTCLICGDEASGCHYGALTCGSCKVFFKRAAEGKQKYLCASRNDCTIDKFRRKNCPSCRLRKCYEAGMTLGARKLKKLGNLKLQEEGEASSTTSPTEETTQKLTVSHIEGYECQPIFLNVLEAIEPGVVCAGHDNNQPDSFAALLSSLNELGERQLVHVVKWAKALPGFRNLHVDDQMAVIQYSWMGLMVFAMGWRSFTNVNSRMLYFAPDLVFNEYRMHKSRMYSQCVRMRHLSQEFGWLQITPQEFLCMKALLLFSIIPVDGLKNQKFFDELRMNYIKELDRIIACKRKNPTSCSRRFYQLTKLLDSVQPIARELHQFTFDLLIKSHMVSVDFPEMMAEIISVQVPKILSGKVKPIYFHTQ
Summary of the method: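 Beta-lactamase FRET read (2 h RT incubation with LiveBLAzer B/G) following 16 h of compound plus R1881 treatment of AR-UAS-bla HEK293 cells, which had been pre-incubated 4 h at 37C.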

[8] = biological target: Androgen receptor (Homo sapiens) (UniProt P10275); assay: qHTS assay to identify small molecule agonists of the androgen receptor (AR) signaling pathway (AID 743036; active = well fitted activation curve with a large enough effect in the signal ratio in the repeat runs, with a control signal flat, not every such curve was filed as active; the % refers to the signal ratio)
Summary of the method: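 Reporter line: GeneBLAzer AR-UAS-bla-GripTite (HEK293). Steps: plate cells, 4 h rest, add compounds, 16 h at 37C, add LiveBLAzer B/G substrate, 2 h at RT, read fluorescence.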

[9] = biological target: Androgen receptor (Homo sapiens) (UniProt P10275); assay: qHTS assay to identify small molecule agonists of the androgen receptor (AR) signaling pathway using the MDA cell line (AID 743040; note: nearly all actives have a fitted effect of over 20% in size)
Summary of the method: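 MDA-kb2 breast carcinoma cells carrying MMTV-luciferase (responsive to AR and GR), plated 5 h then treated 16 h with compounds at 37C, 0% CO2. Read-out was ONE-Glo luminescence after 30 min at room temperature.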

[10] = biological target: Androgen receptor (Homo sapiens) (UniProt P10275); assay: qHTS assay to identify small molecule antagonists of the androgen receptor (AR) signaling pathway using the MDA cell line (AID 743042; note: nearly all actives have a fitted effect of over 55% in size; note: potency is the fitted concentration of half-maximal effect)
Summary of the method: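 MDA-kb2 breast carcinoma cells carrying MMTV-luciferase (AR/GR responsive) were co-treated with compounds and the agonist R1881 for 16 h at 37C. Inhibition read as ONE-Glo luminescence; CellTiter-Fluor fluorescence measured in parallel for cytotoxicity.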

Measured: Potency

C=C(C)C(=O)[O][Sn]([CH2]CCC)([CH2]CCC)[CH2]CCC
active: [1] 776 nM | [2] 486 nM | [3] 686 nM | [4] 545 nM | [5] 776 nM | [6] 1930 nM

CCOP(=S)(OCC)Oc1cc(C)nc(N(CC)CC)n1
active: [2] 27300 nM | [3] 27300 nM | [4] 27300 nM
not listed: [5]
inactive: all other assays above

C[C@]12C/C(=C/O)C(=O)C[C@@H]1CC[C@@H]1[C@@H]2CC[C@@]2(C)[C@H]1CC[C@]2(C)O
inactive and 44.1 µM (active): [5]
inactive: [6]
active: [1] 49400 nM | [2] 29800 nM | [3] 49000 nM | [4] 13.3 µM and 15.5 µM

O=[N+]([O-])c1ccc(CCl)cc1
inactive: [1] | [2] | [3] | [4] | [5] | [6]

Clc1ccc(C(Cl)(Cl)Cl)cc1Cl
inactive: [1] | [2] | [3] | [4] | [5] | [6]

CC(=O)[O][Pb]([c]1ccccc1)([c]1ccccc1)[c]1ccccc1
inactive: [9]
active: [1] 776 nM | [3] 122 nM | [4] 122 nM | [5] 549 nM | [6] 1720 nM | [10] 611 nM

C=CC(=C)C
active: [3] 21700 nM | [4] 24300 nM
inactive: [1] | [5]

CC(Cc1ccc(OCC(=O)O)cc1)NCC(O)c1csc(C(F)(F)F)n1 (configuration not stated)
inactive: [1] | [3] | [4] | [5] | [6]

Oc1cccc(Cl)c1Cl
inactive: [1] | [2] | [4] | [5] | [6]

CNC(C)(C)Cc1ccccc1
inactive: [1] | [3] | [4] | [5] | [6]

COP(=O)(OC)Oc1ccc([N+](=O)[O-])cc1
inactive: [1] | [4] | [5]
active: [3] 61100 nM

O=NN(CCO)CCO
not listed: [2]
inactive: all other assays above

O=[N+]([O-])c1cc(C(F)(F)F)c(Cl)c([N+](=O)[O-])c1Nc1ncc(C(F)(F)F)cc1Cl
active: [1] 21900 nM | [3] 137 nM | [4] 137 nM | [5] 275 nM | [6] 15400 nM
